± gives the standard deviation.
Key:
Details in all cases: modulator concentration 10 µM
[1] = tested on: RAW-Dual (murine macrophage reporter line); assay: NF-kB reporter (SEAP) activity fold change vs agonist alone; higher = enhanced NF-kB activity
Outline: (§1)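 Overnight stimulation with a PRR agonist followed pre-incubation for 1 hour at 37 °C with compound at 10 μM final. This was done in RAW-Dual murine macrophage reporter cells seeded at 50 000 per well in 384-well plates. NF-κB (SEAP, QUANTI-Blue absorbance at 620 nm) and IRF (Lucia luciferase, QUANTI-Luc luminescence) were read from the supernatant. Each reporter's fold change relative to the mean agonist-only control on the same plate was averaged over replicate plates.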

[2] = tested on: RAW-Dual (murine macrophage reporter line); assay: IRF reporter (Lucia luciferase) activity fold change vs agonist alone; higher = enhanced IRF activity
Outline: as §1

[3] = tested on: RAW-Dual (murine macrophage reporter line); assay: viability score (confluency relative to resting cells, overnight) (fraction); higher = more viable, active = viable (0.7 or more)
Outline: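 RAW-Dual macrophages in 384-well plates were incubated overnight with compound, final concentration 10 μM. Confluency images from IncuCyte were processed in IncuCyte software into two masks covering all imaged wells. The viability score is each well's confluency relative to resting cells, and a compound met the cutoff when both masks exceeded 70% of resting cells.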

[4] = agonist: CpG ODN 1826 0.5 ug/mL

SMILES	NF-kB reporter [1, 4]	NF-kB reporter ([1]; agonist: LPS 0.1 ug/mL)	NF-kB reporter ([1]; agonist: MPLA […])	IRF reporter ([2]; agonist: 3'3'-cGAMP 10 ug/mL)	IRF reporter ([2]; agonist: LPS 0.1 ug/mL)	IRF reporter ([2]; agonist: MPLA […])	viability score [3]
[O-][n+]1cccc(CO)c1	1.58 ± 0.067	1.96 ± 0.16	3.03 ± 0.16	1.14 ± 0.054	1 ± 0.19	1.4 ± 0.42	0.987 (active)
COCCOCC1CCN(C(=O)c2cc(-c3cccc(OC)c3)n[nH]2)CC1	1.09 ± 0.076	0.967 ± 0.092	0.992 ± 0.051	0.957 ± 0.039	1.04 ± 0.059	0.985 ± 0.2	0.995 (active)
CCN(CC)c1nc(-c2ccccc2Cl)c2cc(Br)ccc2n1	0.999 ± 0.081	0.975 ± 0.1	1.02 ± 0.042	0.786 ± 0.058	1.05 ± 0.14	1.14 ± 0.25	1 (active)
O=C(O)CCCNC(=O)c1cccc([N+](=O)[O-])c1	1.06 ± 0.14	1.11 ± 0.082	0.983 ± 0.036	0.986 ± 0.14	1.11 ± 0.11	1.05 ± 0.19	1 (active)
CCCc1nc(-c2ccccc2)c(-c2ccc(OC)c(OC)c2)c(=O)[nH]1	0.803 ± 0.067	0.844 ± 0.1	1.06 ± 0.1	0.933 ± 0.057	1.46 ± 0.084	1.78 ± 0.16	1.01 (active)
O=c1[nH]cc(F)c(=O)[nH]1	1.48 ± 0.29	0.887 ± 0.21	1 ± 0.059	1.1 ± 0.059	1.33 ± 0.18	1.01 ± 0.17	0.735 (active)
Oc1ccc(-c2cnc(-c3ccc(O)cc3)nc2)cc1	0.924 ± 0.22	0.965 ± 0.091	1.42 ± 0.1	0.347 ± 0.017	0.555 ± 0.08	0.591 ± 0.16	0.927 (active)
CCC(=O)Nc1ccc(C(=O)NN=Cc2ccc(C#N)cc2)cc1	1.04 ± 0.094	1.03 ± 0.081	0.913 ± 0.064	0.972 ± 0.03	1.53 ± 0.22	1.11 ± 0.23	1.01 (active)
COCCNc1nc(SCC(=O)Nc2cccc(C(F)(F)F)c2)nc2ccccc12	0.268 ± 0.022	0.549 ± 0.051	0.528 ± 0.043	0.601 ± 0.035	1.29 ± 0.28	1.42 ± 0.46	0.956 (active)
CCOC(=O)C1=C(C)NC(C)=C(C(=O)OCC)C1c1ccc(O)cc1	1.41 ± 0.23	0.895 ± 0.083	1.35 ± 0.13	1.01 ± 0.03	0.971 ± 0.16	0.966 ± 0.099	0.991 (active)
CC(=NNC(N)=S)C1=CC(C)(C)CCC1	0.744 ± 0.061	0.985 ± 0.062	1.06 ± 0.13	0.462 ± 0.012	1.17 ± 0.19	0.978 ± 0.2	1.01 (active)
OCCN(CCO)CC(O)Cn1c2ccc(Br)cc2c2cc(Br)ccc21 (configuration not stated)	0.301 ± 0.024	0.484 ± 0.035	0.617 ± 0.06	0.742 ± 0.024	1.42 ± 0.24	1.35 ± 0.15	0.94 (active)
Cc1ccccc1C(=O)Nc1ccc(C(=O)N2CCCC(N(C)C)c3ccccc32)cc1 (configuration not stated)	1.05 ± 0.27	1 ± 0.05	0.929 ± 0.065	0.94 ± 0.046	1.15 ± 0.18	1.17 ± 0.13	1 (active)
Cl.Cl.OCCN1CCN(CCCN2c3ccccc3Sc3ccc(C(F)(F)F)cc32)CC1	0.972 ± 0.047	0.893 ± 0.073	0.91 ± 0.05	0.895 ± 0.042	1.03 ± 0.15	0.947 ± 0.3	0.677 (inactive)
OC(CNC1CCCCC1)Cn1c2ccc(Cl)cc2c2cc(Cl)ccc21 (configuration not stated)	0.137 ± 0.03	0.219 ± 0.037	0.613 ± 0.042	0.11 ± 0.058	0.302 ± 0.018	0.436 ± 0.12	0.0501 (inactive)
CN1CC(O)C2=C/C(=N/NC(N)=O)C(=O)C=C21 (configuration not stated)	0.855 ± 0.048	1 ± 0.084	0.927 ± 0.065	0.99 ± 0.046	1.09 ± 0.18	1.24 ± 0.44	0.665 (inactive)
CCCCc1nc2cc(/C=C/C(=O)NO)ccc2n1CCN(CC)CC	1.6 ± 0.08	1.77 ± 0.14	2.71 ± 0.12	0.0513 ± 0.0098	0.266 ± 0.019	0.424 ± 0.05	0.0718 (inactive)
Cc1nc(SCC(=O)N2CCCCCC2)[nH]c(=O)c1C	1.15 ± 0.077	1.17 ± 0.14	0.909 ± 0.04	1 ± 0.064	1.07 ± 0.14	0.977 ± 0.3	1 (active)
O=C1Nc2ccc(Cl)cc2[C@@](C#CC2CC2)(C(F)(F)F)O1	0.352 ± 0.029	0.486 ± 0.024	0.631 ± 0.02	0.964 ± 0.056	0.715 ± 0.092	1.47 ± 0.2	0.114 (inactive)
CCN1CCN(c2nc3c(c(=O)[nH]c(=O)n3C)n2CC(O)COc2cc(C)ccc2C(C)C)CC1 (configuration not stated)	1.18 ± 0.067	1.08 ± 0.086	1.2 ± 0.064	1.1 ± 0.061	1.38 ± 0.14	1.48 ± 0.31	0.956 (active)
COc1cccc(NC(=O)CN(c2cccc(Br)c2)S(C)(=O)=O)c1	0.906 ± 0.085	0.998 ± 0.074	0.919 ± 0.036	0.848 ± 0.092	0.937 ± 0.11	0.876 ± 0.078	0.998 (active)
Cc1c(C(=O)ON=C(N)c2ccncc2)cccc1[N+](=O)[O-]	1.01 ± 0.08	0.996 ± 0.06	0.851 ± 0.069	0.421 ± 0.031	1.33 ± 0.099	1.23 ± 0.16	0.992 (active)
Cc1ccc(S(=O)(=O)n2nnc3ccccc32)cc1C	1.07 ± 0.11	1.04 ± 0.092	0.991 ± 0.034	0.928 ± 0.059	0.982 ± 0.14	1 ± 0.23	1 (active)
Cc1ccc(Cn2c(N)nc3ccccc32)cc1	0.363 ± 0.067	1.21 ± 0.12	1.09 ± 0.098	1.07 ± 0.07	1.09 ± 0.23	1.37 ± 0.14	0.702 (active)
O=C(CCn1c(=O)oc2ccccc21)Nc1ccccc1	1.03 ± 0.17	1.22 ± 0.19	0.881 ± 0.08	0.969 ± 0.032	1.16 ± 0.19	1.06 ± 0.13	0.998 (active)
CCCC1=NN(c2ccc([N+](=O)[O-])cc2)C(=O)C1=CNC1CC1	0.833 ± 0.066	1.15 ± 0.065	0.934 ± 0.056	0.999 ± 0.043	1.49 ± 0.12	1.18 ± 0.2	1.01 (active)

From the supplement of paper PMC10646978
